Assay results published in the supplement of paper PMC9492666.

system: HCC1937; experiment: relative cell viability, compound + RSL3, vs DMSO (fraction of DMSO control); higher = less growth inhibition; conditions: 72 h
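Further: breast cancer cell viability read out with the CCK-8 kit after co-treatment of each compound with the ferroptosis inducer RSL3.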

SMILES	relative cell viability
O=C(Nc1ccc(C(O)(C(F)(F)F)C(F)(F)F)cc1)c1ccc(C(F)(F)F)cc1 + COC(=O)c1ccc([C@H]2c3[nH]c4ccccc4c3C[C@H](C(=O)OC)N2C(=O)CCl)cc1 [RSL3]	0.264
O=C(O)c1cccnc1Nc1cccc(C(F)(F)F)c1 [Niflumic acid] + COC(=O)c1ccc([C@H]2c3[nH]c4ccccc4c3C[C@H](C(=O)OC)N2C(=O)CCl)cc1 [RSL3]	0.734
O=C(O)CC[C@H](O)C(=O)O [L-2-Hydroxyglutaric acid disodium] + COC(=O)c1ccc([C@H]2c3[nH]c4ccccc4c3C[C@H](C(=O)OC)N2C(=O)CCl)cc1 [RSL3]	0.554
C[C@]12C=CC(=O)N[C@@H]1CC[C@@H]1[C@@H]2CC[C@]2(C)[C@@H](C(=O)Nc3cc(C(F)(F)F)ccc3C(F)(F)F)CC[C@@H]12 [Dutasteride] + COC(=O)c1ccc([C@H]2c3[nH]c4ccccc4c3C[C@H](C(=O)OC)N2C(=O)CCl)cc1 [RSL3]	0.53
C=CC[S+]([O-])C[C@H](N)C(=O)O (stereo partly drawn) [Alliin] + COC(=O)c1ccc([C@H]2c3[nH]c4ccccc4c3C[C@H](C(=O)OC)N2C(=O)CCl)cc1 [RSL3]	0.554
COc1ccc(-c2coc3cc(O)cc(O)c3c2=O)cc1 [Biochanin A] + COC(=O)c1ccc([C@H]2c3[nH]c4ccccc4c3C[C@H](C(=O)OC)N2C(=O)CCl)cc1 [RSL3]	0.66
NC(N)=NN=Cc1cccc(Cl)c1Cl [Raphin1] + COC(=O)c1ccc([C@H]2c3[nH]c4ccccc4c3C[C@H](C(=O)OC)N2C(=O)CCl)cc1 [RSL3]	0.289
COC(=O)c1sccc1S(=O)(=O)Nc1ccc(Nc2ccccc2)cc1OC + COC(=O)c1ccc([C@H]2c3[nH]c4ccccc4c3C[C@H](C(=O)OC)N2C(=O)CCl)cc1 [RSL3]	0.347
O=C(c1ccc(-c2nc3ccc(F)cc3o2)cc1)N1CCN(C(=O)C2(O)CC2)CC1 + COC(=O)c1ccc([C@H]2c3[nH]c4ccccc4c3C[C@H](C(=O)OC)N2C(=O)CCl)cc1 [RSL3]	0.398
CC(C)c1nc(N(C)S(C)(=O)=O)nc(-c2ccc(F)cc2)c1/C=C/[C@@H](O)C[C@@H](O)CC(=O)O [Rosuvastatin] + COC(=O)c1ccc([C@H]2c3[nH]c4ccccc4c3C[C@H](C(=O)OC)N2C(=O)CCl)cc1 [RSL3]	0.54
CCCCCCCCCCC#CC#CCCCCCCCCC(=O)O [10,12-Tricosadiynoic acid] + COC(=O)c1ccc([C@H]2c3[nH]c4ccccc4c3C[C@H](C(=O)OC)N2C(=O)CCl)cc1 [RSL3]	0.4
CCc1c(-c2ccccc2)c(-c2ccccc2)nn1-c1ccccc1-c1cccc(OCC(=O)O)c1 + COC(=O)c1ccc([C@H]2c3[nH]c4ccccc4c3C[C@H](C(=O)OC)N2C(=O)CCl)cc1 [RSL3]	0.503
COc1ccc2[nH]cc(CCNC(C)=O)c2c1 [Melatonine] + COC(=O)c1ccc([C@H]2c3[nH]c4ccccc4c3C[C@H](C(=O)OC)N2C(=O)CCl)cc1 [RSL3]	0.613
C=CCc1ccc(O)c(-c2cc(CC=C)ccc2O)c1 [Magnolol] + COC(=O)c1ccc([C@H]2c3[nH]c4ccccc4c3C[C@H](C(=O)OC)N2C(=O)CCl)cc1 [RSL3]	0.789
O=C(OC(C(F)(F)F)C(F)(F)F)N1CCN(Cc2ccc(C(F)(F)F)cc2N2CCCC2)CC1 + COC(=O)c1ccc([C@H]2c3[nH]c4ccccc4c3C[C@H](C(=O)OC)N2C(=O)CCl)cc1 [RSL3]	0.928
COc1ccc(C2(CNC(=O)c3ccc(NC(=O)c4ccco4)cc3)CCOCC2)cc1 + COC(=O)c1ccc([C@H]2c3[nH]c4ccccc4c3C[C@H](C(=O)OC)N2C(=O)CCl)cc1 [RSL3]	0.441
CC(C)=CCC[C@](C)(O)[C@H]1CC[C@]2(C)[C@@H]1[C@H](O)C[C@@H]1[C@@]3(C)CC[C@H](O)C(C)(C)[C@@H]3[C@@H](O)C[C@]12C [(20S)-Protopanaxatriol] + COC(=O)c1ccc([C@H]2c3[nH]c4ccccc4c3C[C@H](C(=O)OC)N2C(=O)CCl)cc1 [RSL3]	0.762
CNC(=O)c1cccc(NC(=O)N2CCC(Oc3ccccc3Cl)CC2)c1 + COC(=O)c1ccc([C@H]2c3[nH]c4ccccc4c3C[C@H](C(=O)OC)N2C(=O)CCl)cc1 [RSL3]	0.895
